From PubChem BioAssay (NCATS)
Inconclusive results are not listed. A call without a number means that no potency is given here. Active and inactive are the calls of the source. The call rests on the fitted dose curve; in most records, active means well fitted inhibition curve with a large enough effect; inconclusive means small, poorly fitted or top-dose-only effect; inactive means no such curve, though single readings can be large or run the other way.
Potency means the concentration at half of the fitted maximal effect.

The molecules below were run on Zika virus NS2B-NS3 protease (linked construct) (assay: Primary screen NINDS Rhodamine qHTS for Zika virus inhibitors (AID 1347160; further: nearly all actives have a fitted effect of over 55% in size)). Details: purified NS2B-NS3 protease, Rhodamine110 substrate fluorescence; series mostly up to 57.1 µM.
Procedure, shortened: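 Purified NS2B-NS3 protease with the NS2B hydrophilic domain joined by a flexible linker (25 nM) in 10 mM Tris-HCl pH 8.0, 0.01% Tween 20, preincubated 15 min at RT with compound; Rhodamine110 peptide substrate 1.5 µM; fluorescence change over 15 min; 4-parameter Hill fit.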
With `COc1cc([C@@H]2Oc3c(OC)cc(CCCO)cc3[C@@H]2CO[C@@H]2O[C@H](CO)[C@@H](O)[C@H](O)[C@H]2O)ccc1O` the Potency was “inactive”. For `CC(=O)N[C@H]1CCN(c2ccc(C3=NOC(CN[S+](=O)([O-])C(C)C)C3)cc2F)C1` (some centres not stated), the Potency was “inactive”. `CCC(C)/C=C(C)/C=C/C1=CC2=C(Cl)C(=O)C(C)(OC(C)=O)C(=O)C2=CN1C1CCCCN(C(CCC(N)=O)C(=O)O)C1=O` (configuration not stated) was tested, and the Potency was “inactive”. With `C[C@@H]1O[C@@H](O[C@H]2[C@H](O)[C@@H](C(=O)O)O[C@@H](O[C@H]3CC[C@@]4(C)C(CC[C@]5(C)C4CC=C4C6CC(C)(C)CC[C@]6(C(=O)O)CC[C@]45C)C3(C)C)[C@@H]2O[C@@H]2O[C@H](CO)[C@@H](O)[C@H](O)[C@H]2O)[C@H](O)[C@H](O)[C@H]1O` (some centres not stated) the Potency was “inactive”. In the case of `COC(=O)[C@@H]1C2CC3c4[nH]c5ccccc5c4CCN3CC2CC[C@@H]1O` (some centres not stated), the Potency is reported as “inactive”. For `COc1ccc(C(=O)O[C@H]2CC(C)=CC[C@@]3(C)[C@@H](OC(C)=O)C[C@@](O)(C(C)C)[C@H]23)cc1`, the Potency was “inactive”. For `CCC[C@@H]1C[C@@H](C(=O)N[C@@H]([C@H]2O[C@H](SC)[C@H](O)[C@@H](O)[C@@H]2O)[C@@H](C)O)N(C)C1`, the Potency was “inactive”. In the case of `COc1ccccc1[C@@H]1C2=C(CC(C)(C)CC2=O)Nc2n[nH]c(C(F)(F)F)c21`, the Potency is reported as “inactive”. In the case of `CCc1c(CC(N)=O)c2cc(OCCCP(=O)(O)O)ccc2n1Cc1ccccc1`, the Potency is reported as “inactive”. With `C=C[C@@]1(C)CC(=O)C2[C@](C)(O1)[C@@H](OC(C)=O)[C@@H](O)[C@H]1C(C)(C)CCC[C@]21C` (some centres not stated) the Potency was “inactive”. `O=C(O)C[C@H]1CCC(=O)[C@@H]1C/C=C\CCOC1OC(CO)C(O)C(O)C1O` (some centres not stated) was tested, and the Potency was “inactive”. With `C=C1CCC2C(OC(=O)C2(O)COC(C)=O)C2C(=C)C(O)CC12` (configuration not stated) the Potency was “inactive”. In the case of `CCn1cc(C2=NOC(C(=O)Nc3c(C)n(C)n(-c4ccccc4)c3=O)C2)c(C)n1` (configuration not stated), the Potency is reported as “inactive”. `CC[C@@H](c1ccc(F)c(F)c1)n1c(C(=O)OC)c(-c2ccno2)[nH]c1=S` was tested, and the Potency was “inactive”. `CC(=O)N[C@H]1[C@H](O[C@H]2CC[C@@]3(C)C(CC[C@]4(C)C3CC=C3C5CC(C)(C)CC[C@]5(C(=O)O)[C@H](O[C@@H]5O[C@H](CO)[C@@H](O)[C@H](O)[C@H]5O)C[C@]34C)C2(C)C)O[C@H](CO[C@@H]2OC[C@H](O)[C@H](O)[C@H]2O[C@@H]2OC[C@@H](O)[C@H](O)[C@H]2O)[C@@H](O)[C@@H]1O` (some centres not stated) was tested, and the Potency was “inactive”. With `C=C[C@](C)(CC/C=C(\C)C(=O)O)O[C@@H]1OC[C@H](O)[C@H](O)[C@H]1O` the Potency was 12.6 µM (active). With `COc1cc(C2Oc3c(OC)cc(/C=C/C(=O)OC[C@H]4O[C@@H](OC(C)(C)C(=O)O)[C@H](O)[C@@H](O)[C@@H]4O)cc3C2CO)ccc1O` (some centres not stated) the Potency was “inactive”. `O=C(O)CCc1cccc(O[C@@H]2O[C@H](CO)[C@@H](O)[C@H](O)[C@H]2O)c1O` was tested, and the Potency was “inactive”. For `COc1cc(C2c3cc(O)c(OC)cc3CC(CO)C2CO)ccc1O` (configuration not stated), the Potency was “inactive”. `C=C1CCC2[C@@](C)(C=O)CCC[C@]2(C)[C@H]1CC/C(C)=C/CO` (some centres not stated) was tested, and the Potency was “inactive”. For `CC(C)CC(=O)OC[C@H]1O[C@@](COC(=O)CC(C)C)(O[C@H]2O[C@H](CO)[C@@H](O)[C@H](O)[C@H]2O)[C@@H](OC(=O)CC(C)C)[C@@H]1OC(=O)CC(C)C`, the Potency was “inactive”. For `O=C(O[C@H]1[C@@H]2C=CO[C@@H](O[C@@H]3O[C@H](CO)[C@@H](O)[C@H](O)[C@H]3O)[C@@H]2[C@@]2(CO)O[C@@H]12)c1ccc(O)c(O)c1`, the Potency was “inactive”. For `CCC(C)/C=C(C)/C=C/C1=CC2=C(Cl)C(=O)C(C)(OC(C)=O)C(=O)C2=CN1CCCC(=O)O` (configuration not stated), the Potency was “inactive”. With `C[C@@H]1CC[C@]2(C(=O)O)CC[C@]3(C(=O)O)C(=CCC4[C@@]5(C)CC[C@H](O[C@@H]6O[C@@H](C)[C@H](O[C@@H]7O[C@H](CO)[C@@H](O)[C@H](O)[C@H]7O)[C@@H](O)[C@H]6O)C(C)(C)C5CC[C@]43C)C2[C@H]1C` (some centres not stated) the Potency was “inactive”. For `CC(=O)O[C@H]1C[C@@H]2[C@]3(CC[C@]4(C)[C@@H](C5(C)CCC(C(C)(C)O)O5)[C@@H](O)C[C@@]24C)C[C@@]32CC[C@H](O[C@@H]3OC[C@@H](O)[C@H](O)[C@H]3O)C(C)(C)[C@H]12` (some centres not stated), the Potency was “inactive”. In the case of `CC1(C)CC2C(C1)C1(C)CCC13OC3(CO)C2O` (configuration not stated), the Potency is reported as “inactive”. With `CC1=C(C)C(=O)OC(C(C)(O)C2CCC3C4CC=C5CC(OC6OC(COC7OC(CO)C(O)C(O)C7O)C(O)C(O)C6O)CC(O)C5(C)C4CCC32C)C1` (configuration not stated) the Potency was “inactive”.
